Screening data (PubChem BioAssay)
The list is not random: actives were taken first. Their share in the collection is about 11%.
NS1 inh = blocks influenza NS1 protein function; Potency, µM (top dose mostly 46.1 µM), for the others: at the highest dose activity, positive = more growth; actives 0.4% (n = 270,000); AID 2326; calls by dose curve; also: actives are rising curves; nearly all actives have a fitted effect of over 50% in size
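S. cerevisiae expressing influenza A NS1, grown in glucose, washed, then diluted 1:100 into pH 6.0 -URA galactose medium with 23 nl compound. Growth recovery read as OD600; NS1-free strain serves as control.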
Pf growth 48h = inhibits P. falciparum growth in the first generation, 48 h; P. falciparum luciferase growth in erythrocytes, 48 h; Potency, µM (top dose mostly 28.7 µM), without a hit: at the highest dose activity change, negative = inhibition, actives largely listed as inhibitors; actives 5.9% (n = 310,000); also: % is scaled to controls: 0 for no effect and ±100 for the full control effect
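Compounds are pin-transferred into medium, infected erythrocytes (2% hematocrit, 0.1% parasitemia final) are added, and plates sit one parasite generation at 37 C in 5% CO2. Detection reagent is then added and luminescence measured.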
Pf growth 96h = P. falciparum growth inhibition at 96 hours. P. falciparum luciferase reporter growth, 96 h. Potency, µM (doses to about 28.7 µM), inactives show at the highest dose activity change, negative = inhibition, hits mostly inhibitors. actives 6.9% (n = 320,000); also: % is scaled to controls: 0 for no effect and ±100 for the full control effect
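Luminescence readout: decreased luciferase signal marks inhibited growth of reporter-expressing P. falciparum in infected red cells (2% hematocrit, 0.05% parasitemia final), exposed to compound two generations (96 h, 37 C, 5% CO2).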
AMA1-RON2 inh = disrupts binding of P. falciparum AMA1 to RON2 | AlphaScreen AMA1-biotinylated RON2 peptide binding | Potency, µM (doses to about 58.2 µM), for inactives: top-dose activity change, negative = inhibition, hits mostly inhibitors | actives 0.2% (n = 360,000);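 also: 0% = vehicle wells and -100% = peptide control; nearly all actives have a fitted effect of over 45% in size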
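AMA1 (3D7) with his tag at 25 nM final met compounds first, then biotinylated RON2 peptide at 25 nM; detection used donor plus acceptor beads, 10 µg/mL apiece, read by AlphaScreen after 30 min at room temperature.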
Sm TGR inh = blocks Schistosoma mansoni thioredoxin glutathione reductase; actives 3% (n = 360,000); purified TGR, DTNB reduction, TNB absorbance 405 nm; Q962Y6; Potency, µM (highest dose often 114 µM), inactives show at the highest dose activity change, negative = inhibition, hits mostly inhibitors; also: % is scaled to controls: 0 for no effect and ±100 for the full control effect; nearly all actives have a fitted effect of over 60% in size
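Kinetic colorimetric format: TGR-catalysed, NADPH-driven DTNB reduction monitored via TNB absorbance. Enzyme dispensed at 20 nM; compound exposure 15 min at room temperature before reaction start.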
Active calls of the source: *; i = inactive; ? = inconclusive; · = no result shown; [ ] = another dose, or the depositor's remark. Unless noted, calls follow the shape of the dose curve; as a rule, active = well fitted curve in the direction sought with a large enough effect; inconclusive = small, poorly fitted or top-dose-only effect, or another doubt; inactive = no such curve, though single readings can be large; an effect the other way counts as inactive or inconclusive. Potency is read from the fitted curve at half-maximal effect.

SMILES | NS1 inh | Pf growth 48h | Pf growth 96h | AMA1-RON2 inh | Sm TGR inh
CCCOc1cc(CN2CCCCC2)cc(C(C)=O)c1 | 9.3% | 8.1% | 9.28µM* | 2.1% | ?
S=c1[nH]c2ccccc2[nH]1 | 9.0% | 5.4% | -2.7% | 7.3% | ·
Cc1sc(-n2c(C)ccc2C)c(C#N)c1C | 5.2% | -21.7% | 10.4µM* | -5.7% | 0.0%
COc1cccc(Oc2cncnc2-c2ccc(OC)cc2O)c1 | -139.8% | 5.22µM* | 80.4% | -25.7% | -21.0%
COc1ccc(S(=O)(=O)NCCC(=O)NCc2ccccc2)cc1 | -3.7% | -17.9% | ? | 16.3% | -10.8%
CCN(CC)c1ccc(C(=O)NNC(=O)CCNC(=O)c2ccccc2)cc1 | · | 3.5% | ? | -11.4% | 1.7%
COc1ccccc1NC(=O)c1c(Nc2ccccc2C)sc(C(=O)Nc2cccc(Cl)c2)c1N | ? | ? | 10.4µM* | 4.2% | 4.2%
COC(=O)[C@@]1(Cc2ccccc2)[C@H]2c3cc(C(=O)N4CCCC4)n(CCSCCO)c3C[C@H]2CN1C(=O)c1ccccc1 | -26.7% | 1.65µM* | 2.33µM* | · | -29.7%
c1ccc(OCCN2CCOCC2)cc1 | -2.6% | 0.8% | ? | 14.1µM* | 3.8%
Cc1ccc(/C(O)=C2\C(=O)C(=O)N(Cc3cccnc3)C2c2ccccc2[N+](=O)[O-])cc1 (stereo not given) | 13.6% | -10.6% | 49.5% | -17.7% | -0.9%
COc1ccc(S(=O)(=O)N2CCC3(CC2)OCCN3S(=O)(=O)c2cccs2)cc1 | · | ? | ? | 4.5% | 5.6%
COc1ccc2c(c1)CCC1(C)CC(=O)C(Br)=C21 (stereo not given) | · | · | · | 3.5% | ·
Nc1c(C(=O)Nc2cccc(C(F)(F)F)c2)c2ccccn2c1C(=O)c1ccccc1 | · | · | · | · | 4.3%
O=C(COC(=O)Cc1n[nH]c(=O)c2ccccc12)Nc1cccc(C(F)(F)F)c1 | -3.8% | 102.7% | 19.0% | 0.4% | 7.2%
Cc1c(C(=O)NC2CCCc3ccccc32)oc2ccc(S(=O)(=O)N3CCCC3)cc12 (stereo not given) | 6.1% | ? | · | 0.5% | 4.0%
COc1cc(/C=C2\SC(=Nc3ccc(O)cc3)NC2=O)cc(OC)c1O | -0.4% | 3.7µM* | 9.28µM* | -5.6% | -9.3%
CCCCCCC1C(C#N)=C(N)OC2=C1C(=O)CC(C)(C)C2 (stereo not given) | -8.6% | -1.9% | -24.1% | -1.7% | -30.1%
CCc1ccc(N=C2NC(=O)/C(=C/c3cc(OC)c(OC)c(OC)c3)S2)cc1 | -2.0% | -3.1% | ? | 68.2% | 4.9%
Cn1c(-c2cc(Cl)ccc2O)nc2c1c(=O)[nH]c(=O)n2Cc1ccccc1 | · | ? | 10.4µM* | 5.4% | -2.0%
CCOC(=O)c1ccc(NC(=O)CC(C)n2nc(C)cc2C)cc1 (stereo not given) | · | · | · | · | 5.4%
O=C(COC(=O)c1ccccc1Nc1ccccc1)NCc1ccccc1 | -16.6% | ? | ? | -1.2% | -14.7%
C=CCOc1ccc(C(c2c(C)n(C)n(-c3ccccc3)c2=O)c2c(C)n(C)n(-c3ccccc3)c2=O)cc1 | -1.6% | 11.5%[0.00184 µM] | 26.7% | -8.7% | 0.0%
CC(C)(C)CC(=O)NCC(c1ccc2c(c1)OCO2)N1CCN(c2ccccc2)CC1 (stereo not given) | · | · | · | · | 7.1%
CCNC(=O)c1ccc(C2SCC(=O)N2Cc2ccco2)cc1 (stereo not given) | 6.9% | ? | ? | -8.4% | ?
O=C(COC(=O)c1ccccc1C(=O)c1ccc(Cl)c([N+](=O)[O-])c1)NC1CC1 | · | -2.2% | 2.4% | 13.9% | 22.4µM*
SMILES | NS1 inh | Pf growth 48h | Pf growth 96h | AMA1-RON2 inh | Sm TGR inh
NC(=S)N/N=C/c1cccc(O)c1O | 3.7% | ? | -11.5% | -64.7% | ·
CCOc1ccc(OCCN2CCCCC2)cc1 | 13.7% | 21.4% | ? | -26.1% | 5.3%
CC(=O)SC(C[N+](=O)[O-])c1cn(C(C)=O)c2ccccc12 (stereo not given) | -194.2% | ? | ? | 47.7% | 4.47µM*
Cc1c(C(=O)Nc2ccc(F)cc2)oc2ccc(S(=O)(=O)N3CCC4(CC3)OCCO4)cc12 | ? | 9.28µM* | ? | 24.6% | 6.5%
Cc1[nH]nc2nc(SCC(=O)NCC3CCCO3)n(-c3ccc(Br)cc3)c(=N)c12 (stereo not given) | 2.5% | 10.4µM* | 40.3% | 17.4% | 0.0%
Cc1ccc(NC(=O)c2oc3ccc(S(=O)(=O)N4CCCCCC4)cc3c2C)cc1Cl | · | · | · | · | 3.5%
O=C(c1cccc(Cl)c1)N1CCCC(c2ccc(Cl)cc2)=N1 | -2.3% | ? | 3.7µM* | 16.2% | 0.1%
Cc1ccc(S(=O)(=O)N(C)C[C@@H]2OCc3cnnn3CCCC(=O)N([C@@H](C)CO)C[C@@H]2C)cc1 | · | · | · | 8.2% | ·
CCOC(=O)C1CCN(S(=O)(=O)c2ccc3c(c2)NC(=O)C(C)C(=O)N3)CC1 (stereo not given) | 4.5% | ? | ? | 15.3% | 19.2%
Cc1ccnc(NC(c2ccccc2F)c2ccc3cccnc3c2O)c1 (stereo not given) | · | · | · | · | 2.24µM*
CC(CNC(=O)CCS(=O)(=O)c1ccc2c(c1)oc(=O)n2C)c1ccccc1 (stereo not given) | -1.2% | ? | 9.28µM* | -0.4% | -20.3%
COc1ccc(NC(=O)C2=C(C)Nc3ncnn3C2c2ccc(O)cc2)cc1 (stereo not given) | · | · | · | · | 0.6%
O=C(c1ccccc1)N1CCCC(c2ccc(Cl)cc2)=N1 | -52.8% | 14.7µM* | 9.28µM* | -5.7% | 2.8%
CC(=O)N1c2ccc(C)cc2C(c2ccccc2)CC1C (stereo not given) | -24.8% | 7.38µM* | ? | 11.5% | -3.2%
COc1ccccc1NC(=O)Nc1nn(C)c2cccc(OC)c12 | -40.3% | ? | 11.7µM* | 16.3% | 8.8%
C=CCCN(C1CCCC1)S(=O)(=O)c1ccccc1Br | -11.0% | ? | 14.7µM* | 74.3% | 2.0%
COC(CN(C)C(=O)c1ccc2c(c1)NC(=O)c1ccccc1S2)OC | 2.9% | 1.47µM* | 10.1% | -1.2% | -26.7%
COc1cccc(C(=O)C2CCCN(C(=O)c3cccc(C#CC(C)(C)O)c3)C2)c1 (stereo not given) | -4.8% | ? | 11.7µM* | -4.1% | ·
Cc1ccc(NC(=O)/C=C\C(=O)NCC(=O)O)cc1C | -53.3% | -11.8% | 30.5% | 81.9% | 1.78µM*
CC(=O)c1sc(NC(=O)COc2ccccc2)nc1C | 4.5% | i | 39.4% | 8.6% | 29.9%
